TDP1 block – qHTS Assay for Inhibitors of Tyrosyl-DNA Phosphodiesterase (TDP1) | recombinant TDP1, AlphaScreen DNA substrate cleavage | 350,000 tested, 0.28% active | Potency, µM (doses to about 130 µM), hits mostly inhibitors | AID 485290, 2010 | Tyrosyl-DNA phosphodiesterase 1 (Homo sapiens), Q9NUW8; also: nearly all actives have a fitted effect of over 40% in size
Target sequence (Q9NUW8 whole entry, looked up): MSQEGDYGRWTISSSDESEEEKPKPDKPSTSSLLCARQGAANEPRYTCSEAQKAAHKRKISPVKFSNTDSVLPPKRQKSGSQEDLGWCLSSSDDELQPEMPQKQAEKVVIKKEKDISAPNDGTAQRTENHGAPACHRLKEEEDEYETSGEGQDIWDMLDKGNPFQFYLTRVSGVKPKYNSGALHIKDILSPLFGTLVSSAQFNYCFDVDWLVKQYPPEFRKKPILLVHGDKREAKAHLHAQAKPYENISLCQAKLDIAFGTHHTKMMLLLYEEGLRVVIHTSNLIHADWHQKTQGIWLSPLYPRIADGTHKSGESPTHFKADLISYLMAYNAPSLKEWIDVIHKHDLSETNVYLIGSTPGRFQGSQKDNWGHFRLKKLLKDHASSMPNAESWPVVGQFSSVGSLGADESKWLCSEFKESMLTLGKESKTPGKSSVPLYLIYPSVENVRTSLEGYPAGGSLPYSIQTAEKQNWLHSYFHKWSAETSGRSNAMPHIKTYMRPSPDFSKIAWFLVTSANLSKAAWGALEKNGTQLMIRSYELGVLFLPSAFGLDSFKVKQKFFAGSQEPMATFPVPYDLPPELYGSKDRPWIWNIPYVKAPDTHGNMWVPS
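Steps: enzyme plus compound, 15 min RT; add biotin/phosphotyrosine-FITC oligonucleotide (15 nM final), react 5 min; add donor/acceptor beads (10 ug/ml final), 10 min; read AlphaScreen. Tdp1 at 1 nM final.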
Tb PFK block – qHTS Assay to Find Inhibitors of T. brucei phosphofructokinase | ATP-dependent 6-phosphofructokinase (Trypanosoma brucei brucei), O15648 | T. brucei PFK, ADP-Glo luminescence | Potency, µM (doses to about 57.5 µM), usual class: inhibitors | 330,000 tested, 0.17% active | AID 485367, 2010; also: nearly all actives have a fitted effect of over 60% in size
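ADP-Glo luminescence quantified ADP after 45 min at room temperature, with 1.25 nM T. brucei PFK, 0.1 mM ATP and 0.5 mM fructose-6-phosphate in pH 8.0 TEA buffer. qHTS titrations up to 57 µM; curves classified by quality.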
PLK1 PBD block – qHTS for Inhibitors of PLK1-PDB (polo-like kinase 1 - polo-box domain): Primary Screen; Serine/threonine-protein kinase PLK1 (Homo sapiens), P53350; 360,000 tested, 2.8% active; Plk1 PBD binding of FITC phosphopeptide, fluorescence polarization; Potency, µM, usual class: inhibitors; also: series mostly up to about 57 µM; nearly all actives have a fitted effect of over 65% in size
VDR inhibitor – Inhibitors of the vitamin D receptor (VDR): qHTS; VDR-SRC2-3 peptide fluorescence polarization, 2 h; Potency, µM, actives largely listed as inhibitors; 400,000 tested, 0.93% active
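The screen uses fluorescence polarization to detect compounds that interfere with recruitment of the SRC2-3 coactivator peptide to VDR; plates are read after 2 h at room temperature.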
S-ASM inh – Inhibitors of Secretory Acid Sphingomyelinase (S-ASM): qHTS; Sphingomyelin phosphodiesterase (Homo sapiens), P17405; Potency, µM (top dose mostly 57.5 µM), actives largely listed as inhibitors; 340,000 tested, 0.006% active; placental ASM, HMU-PC fluorogenic substrate, 60 min; AID 504937, 2011
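Human placenta-derived ASM enzyme was preincubated with compound for 10 minutes at room temperature, then given fluorogenic substrate HMU-PC0 (9 uM final) for 60 minutes at 37 °C; a pH 10 stop preceded fluorescence reading at Ex 386/Em 447 nm.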
Pin1 inh – qHTS Assay to Find Inhibitors of Pin1; Peptidyl-prolyl cis-trans isomerase NIMA-interacting 1 (Homo sapiens), Q13526; Pin1 FP peptide displacement, HiFluor488, 10 min; Potency, µM (top dose mostly 115 µM), most hits filed as inhibitors; 390,000 tested, 0.009% active; AID 504891, 2011; active = well fitted inhibition curve with a large enough effect in the polarisation, with a control signal flat, not every such curve was filed as active; inconclusive = small, poorly fitted or top-dose-only effect, or effect the other way, or a change in a side signal; inactive = no such curve, though single readings can be large or run the other way; the % refers to the polarisation
Target sequence (Q13526 whole entry, looked up): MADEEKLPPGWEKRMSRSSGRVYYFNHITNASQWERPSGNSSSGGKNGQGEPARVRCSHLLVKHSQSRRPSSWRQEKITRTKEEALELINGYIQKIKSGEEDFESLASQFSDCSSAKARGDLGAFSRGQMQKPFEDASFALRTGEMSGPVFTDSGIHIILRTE
TbPYK inh – qHTS of Trypanosoma Brucei Inhibitors: Confirmatory Assay for Cherry-picked Compounds | shares compounds with PLK1 PBD block | recombinant TbPYK, Kinase-Glo ATP luminescence | Potency, µM (highest dose often 76.9 µM), hits mostly inhibitors | 890 tested, 67% active | AID 720569, 2013; also: nearly all actives have a fitted effect of over 70% in size
TbPYK ADP-Glo – qHTS of Trypanosoma Brucei Inhibitors: Orthogonal Assay for Cherry-picked Compounds | shares compounds with PLK1 PBD block | recombinant TbPYK, ADP-Glo luminescence, 60 min | Potency, µM (highest dose often 76.9 µM), most hits filed as inhibitors | 890 tested, 62% active; also: nearly all actives have a fitted effect of over 75% in size
Large screens that a line does not name were inactive (follow-up assays come after a bar, where shown). This is a sample that favours compounds with a hit; in the whole collection about 3.1% have one here. Unless noted, calls follow the shape of the dose curve; as a rule, active = well fitted curve in the direction sought with a large enough effect; inconclusive = small, poorly fitted or top-dose-only effect, or another doubt; inactive = no such curve, though single readings can be large; an effect the other way counts as inactive or inconclusive.

N#CC1=C2SCN(c3ccccc3)CN2C(=O)CC1c1cccs1 (stereo not drawn)	PLK1 PBD block 26.7µM, VDR inhibitor inconclusive (no result: TDP1 block) | TbPYK inh 2.82µM | TbPYK ADP-Glo 2.51µM
Fc1ccc(-n2cc(-c3ccccc3)c3c(=S)nc[nH]c32)cc1	PLK1 PBD block inconclusive, VDR inhibitor inconclusive
COc1ccc(-c2nnc3ccc(SCC(=O)N4CCN(c5ccccc5)CC4)nn23)cc1	none (no result: TDP1 block, Tb PFK block) | TbPYK inh inconclusive | TbPYK ADP-Glo inconclusive
CN(C)c1cccc2c(C=C(C#N)C#N)ccc(N(C)C)c12	Pin1 inh inconclusive | TbPYK inh inconclusive | TbPYK ADP-Glo inconclusive
COc1ccc(Cc2nnc(NC(=O)c3c(-c4ccccc4)noc3C)s2)cc1	none
COc1ccccc1-c1cc2nc(C)c(CCC(=O)NCc3cccc(Cl)c3)c(C)n2n1	Pin1 inh inconclusive (no result: Tb PFK block, PLK1 PBD block, S-ASM inh)
O=C(CN1CCN(Cc2ccccc2Cl)C1=O)NCCc1ccc(Cl)cc1	none (no result: Tb PFK block, PLK1 PBD block, S-ASM inh)
CCN(CC)c1ccc(NC(=O)Cn2cc3c(n2)CCC(C)C3)c(C)c1 (stereo not drawn)	none | TbPYK inh 22.4µM | TbPYK ADP-Glo inconclusive
CC(C)(NC(=O)c1ccccc1)c1nc2ccccc2s1	Tb PFK block inconclusive, PLK1 PBD block 11.9µM, VDR inhibitor inconclusive | TbPYK inh 8.91µM | TbPYK ADP-Glo 10µM
CN(C)c1ccc(C(=S)N2CCN(Cc3ccccc3)CC2)cc1	Tb PFK block inconclusive, PLK1 PBD block 4.23µM, VDR inhibitor 50.1µM (no result: TDP1 block) | TbPYK inh 5.01µM | TbPYK ADP-Glo 4.47µM
CC1CCc2c(sc(Nc3nc4c(F)cccc4s3)c2C(N)=O)C1 (stereo not drawn)	Pin1 inh inconclusive | TbPYK inh 8.91µM | TbPYK ADP-Glo 14.1µM
Cc1ccc(-c2nc(CS(=O)CC(=O)N3CCN(c4ccc(Cl)cc4)CC3)c(C)o2)cc1 (stereo not drawn)	none (no result: Tb PFK block, PLK1 PBD block, S-ASM inh)
O=C(N/N=C/c1ccc(Cl)cc1Cl)c1ccc(-n2cnnn2)cc1	none
Cn1c(C(=O)NCc2ccccc2Cl)cc2sc(Cl)cc21	none (no result: Tb PFK block, PLK1 PBD block, S-ASM inh)
CCn1cc(/C=C/C(=O)Nc2ccn(Cc3c(F)c(F)cc(F)c3F)n2)cn1	VDR inhibitor inconclusive | TbPYK inh 7.94µM | TbPYK ADP-Glo 12.6µM
CC(=O)C1=C(C)NC(SCC(=O)c2ccc(F)cc2)=C(C#N)C1CC(C)C (stereo not drawn)	PLK1 PBD block inconclusive | TbPYK inh 1.12µM | TbPYK ADP-Glo 1.78µM
CC(=O)OCCBr	none (no result: Tb PFK block, PLK1 PBD block, S-ASM inh, Pin1 inh)
CC(=O)C1=C(C)NC(SCC(N)=O)=C(C#N)C1CC(C)C (stereo not drawn)	VDR inhibitor 79.4µM | TbPYK inh 7.08µM | TbPYK ADP-Glo 8.91µM
O=C(Cc1ccc(S(=O)(=O)N2CCCC2)s1)N1CCN(c2ccccc2)CC1	Pin1 inh inconclusive (no result: TDP1 block)
O=C(Nc1cc(OC(=O)C(F)(F)F)c2nonc2c1OC(=O)C(F)(F)F)C(F)(F)F	VDR inhibitor inconclusive (no result: Tb PFK block, PLK1 PBD block, S-ASM inh)
COc1ccc(OC)c(N=c2ssnc2Cl)c1	Tb PFK block inconclusive, PLK1 PBD block 2.67µM, VDR inhibitor inconclusive | TbPYK inh 15.8µM | TbPYK ADP-Glo 14.1µM
O=C(Cc1ccccc1)Nc1cccc(N2C(=O)C=CC2=O)c1	Tb PFK block inconclusive, PLK1 PBD block 5.32µM, VDR inhibitor inconclusive | TbPYK inh 5.62µM | TbPYK ADP-Glo 8.91µM
CC(=O)C1=C(C)NC(SCC(N)=O)=C(C#N)C1C (stereo not drawn)	PLK1 PBD block 21.2µM, VDR inhibitor inconclusive | TbPYK inh inconclusive | TbPYK ADP-Glo inconclusive
COc1cc(N=c2ssnc2Cl)c(OC)cc1Cl	Tb PFK block inconclusive, PLK1 PBD block 1.68µM, VDR inhibitor 15.8µM | TbPYK inh 4.47µM | TbPYK ADP-Glo 6.31µM
O=C(OCC#CCSc1nnc(-c2cccc3ccccc23)o1)c1ccc(OC(F)(F)F)cc1	none (no result: Tb PFK block, PLK1 PBD block, VDR inhibitor, S-ASM inh)
Cc1ccc(C2CC(=O)N3CN(c4ccc(Br)cc4)CSC3=C2C#N)o1 (stereo not drawn)	VDR inhibitor 44.7µM | TbPYK inh 31.6µM | TbPYK ADP-Glo 15.8µM
Cc1ccc(C2=NC(=O)/C(=C/c3cc(O)c(O)c(Br)c3)S2)cc1	Tb PFK block inconclusive, PLK1 PBD block inconclusive, VDR inhibitor inconclusive | TbPYK inh 31.6µM | TbPYK ADP-Glo inconclusive
O=C1NC(=S)CN1c1ccccc1	PLK1 PBD block 26.7µM, VDR inhibitor 31.6µM, Pin1 inh inconclusive (no result: TDP1 block) | TbPYK inh inconclusive | TbPYK ADP-Glo inconclusive
Nc1nc(CC(=O)O)cs1	none (no result: Tb PFK block, PLK1 PBD block, VDR inhibitor, S-ASM inh, Pin1 inh)
O=C1C(Cl)=C(N2CCCCCC2)C(=O)N1c1ccccc1Cl	PLK1 PBD block inconclusive (no result: TDP1 block)
O=C(CN1C(=O)N/C(=C\c2cccn2-c2cccc(C(=O)O)c2)C1=O)Nc1ccccc1F	none (no result: Tb PFK block, PLK1 PBD block, VDR inhibitor, S-ASM inh)
CC(=O)/C=C/c1ccccc1O	none
CCN1/C(=C/c2ccc3ccccc3[n+]2CC)C=Cc2ccccc21	none | TbPYK inh 11.2µM | TbPYK ADP-Glo inconclusive
O=C1C=CC(=O)N1c1ccc(-c2nc3ccccc3o2)cc1	PLK1 PBD block 8.44µM (no result: TDP1 block, Tb PFK block, VDR inhibitor, S-ASM inh, Pin1 inh) | TbPYK inh inactive | TbPYK ADP-Glo 11.2µM
O=C(O)c1cccc(N2C(=O)C=CC2=O)c1	PLK1 PBD block 11.9µM (no result: TDP1 block, Tb PFK block, VDR inhibitor, S-ASM inh, Pin1 inh) | TbPYK inh 25.1µM | TbPYK ADP-Glo 35.5µM
COc1cc(/C=C2\SC(c3ccc(C)cc3)=NC2=O)cc(OC)c1O	VDR inhibitor inconclusive, Pin1 inh inconclusive | TbPYK inh 35.5µM | TbPYK ADP-Glo inconclusive
COc1ccc(N=C(NN)c2ccc3ccccc3n2)cc1	Tb PFK block inconclusive, PLK1 PBD block 11.9µM | TbPYK inh 12.6µM | TbPYK ADP-Glo inconclusive
COc1ccccc1N1CCN(S(=O)(=O)c2c(C)sc3ncn(CC(=O)N(C)c4ccc(Cl)cc4)c(=O)c23)CC1	none (no result: Tb PFK block, PLK1 PBD block, S-ASM inh)
N#CC1=C2SCN(Cc3ccccc3)CN2C(=O)CC1c1ccccc1F (stereo not drawn)	PLK1 PBD block 16.8µM, VDR inhibitor 50.1µM | TbPYK inh 1.78µM | TbPYK ADP-Glo 1.58µM
